SMILES strings stand for the structures.

The assay addresses T1, Aspartate--tRNA(Asp/Asn) ligase (Mycobacterium tuberculosis (strain ATCC 25618 / H37Rv)) (UniProt P9WFW3).
T1 sequence (whole entry): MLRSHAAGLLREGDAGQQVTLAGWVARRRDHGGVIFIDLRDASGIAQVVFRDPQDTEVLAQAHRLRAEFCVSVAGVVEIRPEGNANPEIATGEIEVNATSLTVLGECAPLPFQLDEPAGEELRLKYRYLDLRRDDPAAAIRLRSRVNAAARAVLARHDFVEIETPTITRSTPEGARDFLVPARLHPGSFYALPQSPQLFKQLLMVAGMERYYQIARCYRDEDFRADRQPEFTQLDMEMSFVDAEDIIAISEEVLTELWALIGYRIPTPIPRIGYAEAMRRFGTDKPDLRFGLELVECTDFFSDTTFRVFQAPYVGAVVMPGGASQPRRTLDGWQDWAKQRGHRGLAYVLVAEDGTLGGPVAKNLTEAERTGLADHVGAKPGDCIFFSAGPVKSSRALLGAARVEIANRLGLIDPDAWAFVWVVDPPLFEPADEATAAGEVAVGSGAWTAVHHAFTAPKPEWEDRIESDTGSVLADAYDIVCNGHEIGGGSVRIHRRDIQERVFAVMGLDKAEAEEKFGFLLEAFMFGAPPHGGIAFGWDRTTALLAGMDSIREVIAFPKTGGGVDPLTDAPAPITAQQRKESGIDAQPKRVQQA
Kind of assay: Assay for Asp RNA synthetase-1 from Mycobacterium tuberculosis. The assay is classed as functional. On the set-up: scale not given: in the data most compounds retested in dose-response had high values. As to conditions: 30 µM.
Take `CCCOCCN1CCC2(CC1)CC(c1ccccc1)C(=O)N2C` (stereo not given): the Percent Effect is -5.14%. As for `Cc1cc(C)nc(N2Cc3cnn(Cc4ccc(F)cc4)c3C2)n1`, the Percent Effect was -2.29%. On to `COc1ccccc1OCCN1CCCC(c2noc(C3CC3)n2)C1` (stereo not given), for which the Percent Effect was -2.65%. In the case of `O=C(NCCCn1cccn1)N1CCCC1c1ccncc1` (stereo not given), the Percent Effect was -0.931%. The value for `Cc1ccc(C#N)c(N2CCC(c3nccn3CCN(C)C)CC2)n1` was -1.39%; that for `CCc1nc(NS(=O)(=O)c2cc(C)ccc2F)no1` was -2.52%. Consider `Cn1cc(CNc2ncnc3c2CCN(Cc2ccsc2)CC3)cn1`, for which the Percent Effect was 1.05%. Then `c1cnn(CC2CCCCN2c2ncnc3sccc23)c1` (stereo not given), with 2.59%. Then `Cc1nn(C)c(C)c1C1COCCN1c1ncnc2sccc12` (stereo not given), with 0.54%; and `O=C(c1cncc(N2CCC3(CCNCC3)CC2)n1)N1CCCC1`, with -3.85%; and `COC(=O)c1cccc(C(=O)N2CCCCC2CCn2ccnc2C)c1` (stereo not given), with 0.586%. The value for `Cc1nn(CCO)c(C)c1CNC1CCC(C)(C)c2ccccc21` (stereo not given) was -0.793%; that for `CN1C(=O)C(c2ccccc2)CC12CCN(CCOCCO)CC2` (stereo not given) was -1.23%; that for `CCC(CO)N(Cc1ccccn1)C(=O)c1ccc2c(c1)CCO2` (stereo not given) was -5.37%. As for `Cc1cc(CN(C)C2CCCN(c3cccnn3)C2)on1` (stereo not given), the Percent Effect is 0.172%. With `CC(C)(C)OC(=O)NC(C)(C)c1noc(CN2CCCCC2)n1`, the Percent Effect was -0.448%. The value for `CCCC(NC(=O)c1cc(C)ccc1C)c1nnn[nH]1` (stereo not given) was -2.52%; that for `O=C(O)C(c1ccc2c(c1)OCO2)N1CCC(C(=O)N2CCCC2)CC1` (stereo not given) was -0.103%.

As for `CC(C)CN1CCCn2nc(CNC(=O)CCCc3cn[nH]c3)cc2C1`, the Percent Effect was -0.885%. Then `O=C(Nc1cccc(OCc2ccc(F)cc2)c1)C1COCCO1` (stereo not given), with -1.28%. As for `CCC(C)NC(=O)c1ccccc1-n1cnnn1` (stereo not given), the Percent Effect is -5.94%. The value for `CSc1cccc(CNC(=O)C2CC(=O)N(CCN(C)C)C2)c1` (stereo not given) was 2.84%.

Take `CCCSCC(=O)Nc1ncn(CC(=O)NCc2ccccc2)n1`: the Percent Effect turned out to be 1.55%. The value for `CCn1nc(C)c(CNC(=O)c2cn(CC3CCCO3)nn2)c1C` (stereo not given) was -4.13%; that for `O=c1oc(-c2cccs2)nn1CC(O)c1ccccc1` (stereo not given) was 1.71%; that for `CCN(CC1CN(Cc2ncc[nH]2)CCO1)c1cccnn1` (stereo not given) was -3.05%. The value for `COc1cccc(Cc2nnc(SC3CCOC3=O)o2)c1` (stereo not given) was -2.01%; that for `CCC(=O)N1CC[C@@H](c2ccc3ccccc3c2)[C@H](O)C1` was 2.26%. For the molecule `CCOC(=O)C1CCCN(c2ccc(-c3nc(C)no3)cn2)C1` (stereo not given), the Percent Effect was -0.931%. The value for `O=C(c1ccsc1)N1C[C@@H](CN2CCCC2)[C@@H](CO)C1` was -2.54%; that for `Cc1ccc(C2COCCN2C(=O)c2ccc(N(C)C)cc2)o1` (stereo not given) was -0.816%; that for `CN(C)CCn1c(=O)oc2ccc(NC(=O)c3cc(Cl)c[nH]3)cc21` was 5.07%.

In the case of `CC(C)N1CCC(NCc2cccnc2N(C)Cc2ccccc2)CC1`, the Percent Effect is -1.94%.

In the case of `COc1ccc(Cc2nnc(SC)o2)cc1OC`, the Percent Effect is -2.13%. For `COc1cccc(S(=O)(=O)CCN2CCCN(C(C)=O)CC2)c1`, the Percent Effect is -1.55%.

Take `CCn1nc(C)c(CNC(=O)c2cn(CCC3CCCCN3)nn2)c1C` (stereo not given): the Percent Effect is 0.0575%. Then `O=C(NCc1ccncc1)N(Cc1ccccc1F)C1CC1`, with -1.67%; and `CC(C)c1cccc(CSc2nnc(CN3CCCC3=O)o2)n1`, with 1.44%; and `Cc1cnn(C2CN(Cc3ccc4c(c3)OCCO4)C2)c1`, with 2.19%. Take `COc1cc(C)c(CN2CCC3(CC2)C(C(=O)O)CC(=O)N3C)cc1C` (stereo not given): the Percent Effect was -0.678%.

The values above are taken from ChEMBL document CHEMBL3988442, “University of Dundee, Small-Polar-MMV Screening Library” (2021).
